Data published in PubChem BioAssay (Tox21).
Where “and” joins values, the source holds several entries; their conditions need not be identical. Equal entries are not always repeated. Calls of active or inactive are those of the source. The call rests on the fitted dose curve; in most records, active means well fitted curve in the direction sought with a large enough effect in the repeat runs; inconclusive means weak or mixed curves; inactive means flat fitted curve, though single readings scatter.

experiment: qHTS assay to test for compound auto fluorescence at 460 nm (blue) in HepG2 cell free culture (AID 720685); conditions: Cell-free culture medium, blue autofluorescence 405/460 nm; series mostly up to 91.3 µM; fluorescence, % of fluorescent control: at the top concentration; further: potency means the concentration at half of the fitted maximal effect
Summary of the method: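 Compound (23 nL) or DMSO pinned into cell-free MEM with 10% FBS; blue fluorescence read at 405/460 nm excitation/emission, expressed as auto-fluorescence equivalency to triamterene.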
On the % scale 0 is the no-effect control and ±100 the full control effect; tags describe the fitted curve by direction and shape or compound fluorescence and quenching.

Structure (SMILES)	fluorescence, % of fluorescent control	Potency
OCCC1CCCCN1 (centres undefined)	0.0107% (inactive)	
Oc1ccc(Sc2ccc(O)cc2)cc1	-0.0165% (inactive)	
CCCC[C@H]1CN(CC2CCOCC2)C(=O)OC12CCN(C1(C)CCN(C(=O)c3c(C)ncnc3C)CC1)CC2	0.45% (inactive)	
O=C(O)COC(=O)Cc1ccccc1Nc1c(Cl)cccc1Cl	0.0872% [at 18.6 µM] (inactive)	
Cc1cc(C)c(S(=O)(=O)O)cc1N=Nc1cc(S(=O)(=O)O)c2ccccc2c1O	-0.856% (inactive)	
N#Cc1c(F)cccc1F	-0.0539% (inactive)	
CCOc1nc2cccc(C(=O)O)c2n1Cc1ccc(-c2ccccc2-c2nn[nH]n2)cc1	0.0468% [at 46 µM] (inactive)	
NC(N)=NN=C(/C=C/c1ccc([N+](=O)[O-])o1)/C=C/c1ccc([N+](=O)[O-])o1	-0.134% [at 46 µM] (inactive)	
Cc1ccccn1		inactive
CCCCCCOC(=O)CCC	-0.0936% (inactive)	
COc1cc(C(C)(C)C)c(O)c(C(C)(C)C)c1	0.206% (inactive)	
O=C(O)C(c1ccc(Cl)cc1)c1ccc(Cl)cc1	-0.0711% (inactive)	
COCCCCCCCCOCCC[Si](C)(O[Si](C)(C)C)O[Si](C)(C)C	-0.0699% (inactive)	
CC(Cc1cccc(C(F)(F)F)c1)NCCOC(=O)c1ccccc1 (centres undefined)	0.075% [at 46 µM] (inactive)	
O=C(/C=C/c1ccc(O)c(O)c1)O[C@@H]1C[C@](O)(C(=O)O)C[C@@H](O)[C@H]1O	2.75% [at 95.7 µM] (inactive)	
O=C1[C@H](CC[C@H](O)c2ccc(F)cc2)[C@@H](c2ccc(O)cc2)N1c1ccc(F)cc1	-0.0105% [at 46 µM] (inactive)	

Structure (SMILES)	fluorescence, % of fluorescent control	Potency
NC[C@H]1O[C@H](O[C@H]2[C@H](O)[C@@H](O[C@H]3O[C@H](CO)[C@@H](O)[C@H](N)[C@H]3O)[C@H](N)C[C@@H]2N)[C@H](O)[C@@H](O)[C@@H]1O	-0.077% [at 18.6 µM] (inactive) and 0.036% [at 3.72 µM] (inactive)	
CC(C)(C)c1cc(O)c(C(C)(C)C)cc1O	0.121% (inactive)	
C=C(C)C(=O)OCCN(C)C	0.0027% (inactive)	
S=C(S)NCCNC(=S)S	-0.0483% (inactive)	
Cc1ccc(C(C)c2ccc(C)c(C)c2)cc1C	-0.0071% (inactive)	
CCCCOC(=O)/C=C\C(=O)OCCCC	0.0758% [at 95.7 µM] (inactive)	
CC(C)(C)C1CCCCC1O (centres undefined)	0.0199% (inactive)	
O=C(O)Cc1cc(I)c(Oc2ccc(O)c(I)c2)c(I)c1		inactive
CN1CCC(=C2c3ccccc3C=Cc3ccccc32)CC1	-0.0448% [at 46 µM] (inactive)	
N[C@H]1C(O)O[C@H](CO)[C@H](O)[C@@H]1O (some centres undefined)	-0.104% (inactive)	
CC1CCc2cc(F)cc3c(=O)c(C(=O)O)cn1c23 (centres undefined)	0.0186% [at 46 µM] (inactive)	
CN(c1nccc(=O)[nH]1)C1CCN(c2nc3ccccc3n2Cc2ccc(F)cc2)CC1	-0.0471% [at 46 µM] (inactive)	
C=Cc1c(C)c2cc3[nH]c(cc4nc(cc5nc(cc1[nH]2)C(C)=C5CCC(=O)O)C(CCC(=O)O)=C4C)c(C)c3C=C	0.0201% [at 46 µM] (inactive)	
Nc1nc(N)c2nc(CNc3ccc(C(=O)N[C@@H](CCC(=O)O)C(=O)O)cc3)cnc2n1		35.5 µM [fluorescent] (active)
CCOc1cc(OCC)c(C(=O)CCC(=O)O)cc1OCC	-0.12% [at 46 µM] (inactive)	

experiment: qHTS assay to test for compound auto fluorescence at 535 nm (green) in HepG2 cell free culture (AID 720686); conditions: Cell-free medium, green autofluorescence 485/535 nm; series mostly up to 91.3 µM; fluorescence, % of fluorescein control: at the top concentration

Structure (SMILES)	fluorescence, % of fluorescein control	outcome
OCCC1CCCCN1 (centres undefined)	-0.148% (inactive)	
Oc1ccc(Sc2ccc(O)cc2)cc1	0.0482% (inactive)	
CCCC[C@H]1CN(CC2CCOCC2)C(=O)OC12CCN(C1(C)CCN(C(=O)c3c(C)ncnc3C)CC1)CC2	0.0431% (inactive)	
O=C(O)COC(=O)Cc1ccccc1Nc1c(Cl)cccc1Cl	0.0255% [at 18.6 µM] (inactive)	
c1ccc(OCc2ccc(CCCN3CCOCC3)cc2)cc1	0.002% [at 46 µM] (inactive)	
N#Cc1c(F)cccc1F	-0.0244% (inactive)	
CCOc1nc2cccc(C(=O)O)c2n1Cc1ccc(-c2ccccc2-c2nn[nH]n2)cc1	0.0377% [at 46 µM] (inactive)	
NC1CCN(c2nc3c(cc2F)c(=O)c(C(=O)O)cn3-c2ccc(F)cc2F)C1 (centres undefined)	-0.0343% [at 46 µM] (inactive)	
CCCCCCOC(=O)CCC	-0.0886% (inactive)	
CC(C)c1cccc(C(C)C)c1NC(=O)NS(=O)(=O)c1cc(C(C)(C)O)co1	0.0385% (inactive)	
O=C(O)C(c1ccc(Cl)cc1)c1ccc(Cl)cc1	-0.0206% (inactive)	
COCCCCCCCCOCCC[Si](C)(O[Si](C)(C)C)O[Si](C)(C)C	-0.0403% (inactive)	
O=C(/C=C/c1ccc(O)c(O)c1)O[C@@H]1C[C@](O)(C(=O)O)C[C@@H](O)[C@H]1O	-0.044% [at 95.7 µM] (inactive)	
NC[C@H]1O[C@H](O[C@H]2[C@H](O)[C@@H](O[C@H]3O[C@H](CO)[C@@H](O)[C@H](N)[C@H]3O)[C@H](N)C[C@@H]2N)[C@H](O)[C@@H](O)[C@@H]1O	-0.0088% [at 18.6 µM] (inactive) and 0.0013% [at 3.72 µM] (inactive)	
C=C(C)C(=O)OCCN(C)C	-0.0204% (inactive)	
S=C(S)NCCNC(=S)S	-0.0268% (inactive)	
Cc1ccc(C(C)c2ccc(C)c(C)c2)cc1C	-0.0449% (inactive)	
CCCCOC(=O)/C=C\C(=O)OCCCC	0.0139% [at 95.7 µM] (inactive)	
CC(C)(C)C1CCCCC1O (centres undefined)	-0.104% (inactive)	
O=C(O)Cc1cc(I)c(Oc2ccc(O)c(I)c2)c(I)c1		inactive
CN1CCC(=C2c3ccccc3C=Cc3ccccc32)CC1	-0.0963% [at 46 µM] (inactive)	
CC1CCc2cc(F)cc3c(=O)c(C(=O)O)cn1c23 (centres undefined)	-0.0517% [at 46 µM] (inactive)	
CN(c1nccc(=O)[nH]1)C1CCN(c2nc3ccccc3n2Cc2ccc(F)cc2)CC1	-0.0041% [at 46 µM] (inactive)	
Cc1cccc(C(C)(C)C)c1O	0.0079% (inactive)	
C=Cc1c(C)c2cc3[nH]c(cc4nc(cc5nc(cc1[nH]2)C(C)=C5CCC(=O)O)C(CCC(=O)O)=C4C)c(C)c3C=C	-0.129% [at 46 µM] (inactive)	
CCCCCC/C=C/C=O	0.0536% (inactive)	
NC(=S)N/N=C/c1cccnc1	-0.055% [at 46 µM] (inactive)	
Nc1nc(N)c2nc(CNc3ccc(C(=O)N[C@@H](CCC(=O)O)C(=O)O)cc3)cnc2n1		inactive
